HCMV inh – human cytomegalovirus inhibition; HFF cells, HCMV-luciferase reporter, 72 h; active compounds read low; activity change, negative = inhibition, % at 57.5 µM; 4.5% of 410,000 active; AID 1259415; in the data active = activity change below about -60%; inconclusive = no clear call, values can overlap the other calls; inactive = above about -39%
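Inhibition of viral replication was scored as loss of reporter luminescence in HFFs infected with HCMV-luciferase (MOI 1 PFU/cell) for 72 h; compounds tested at 2 doses, normalized to buffer and Salinomycin controls.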
Sm TGR block – inhibitors of Schistosoma mansoni thioredoxin glutathione reductase; Q962Y6; purified TGR, DTNB reduction, TNB absorbance 405 nm; Potency, µM (highest dose often 114 µM), without a hit: top-dose activity change, negative = inhibition, actives largely listed as inhibitors; 3% of 360,000 active; AID 485364; also: potency is read from the fitted curve at half-maximal effect; nearly all actives have a fitted effect of over 60% in size
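Kinetic colorimetric format: TGR-catalysed, NADPH-driven DTNB reduction monitored via TNB absorbance. Enzyme dispensed at 20 nM; compound exposure 15 min at room temperature before reaction start.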
Pf growth 96h – inhibits malaria parasite growth, 96 h. P. falciparum luciferase reporter growth, 96 h. Potency, µM (highest dose often 28.7 µM), inactives show top-dose activity change, negative = inhibition, usual class: inhibitors. 6.9% of 320,000 active; also: potency is read from the fitted curve at half-maximal effect
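Cell-based qHTS: luciferase-tagged P. falciparum in erythrocytes (2% hematocrit, 0.05% parasitemia final) incubated with compounds for 96 hours, 37 C, 5% CO2; luciferase detection reagent then added and luminescence measured.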
Giardia FBPA inh – Giardia lamblia aldolase inhibition | purified Giardia FBPA | Potency, µM (series often up to 59.6 µM), inactives show top-dose activity, negative = inhibition, usual class: inhibitors | 0.71% of 290,000 active; also: potency is read from the fitted curve at half-maximal effect; nearly all actives have a fitted effect of over 55% in size
Target sequence (A8B2U2 whole entry, looked up): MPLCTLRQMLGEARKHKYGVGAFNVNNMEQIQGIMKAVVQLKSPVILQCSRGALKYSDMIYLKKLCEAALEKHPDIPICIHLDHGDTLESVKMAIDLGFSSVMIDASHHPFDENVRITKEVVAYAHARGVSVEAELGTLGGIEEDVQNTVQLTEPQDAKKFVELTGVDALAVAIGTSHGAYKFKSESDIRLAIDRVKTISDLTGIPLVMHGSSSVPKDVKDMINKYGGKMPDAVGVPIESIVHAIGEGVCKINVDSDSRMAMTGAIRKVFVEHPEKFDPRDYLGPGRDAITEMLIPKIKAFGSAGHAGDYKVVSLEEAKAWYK
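40 nM FBPA preincubated 10 min at RT with compound (up to 57.5 uM final), then substrate plus GAPDH/TPI/NAD/arsenate coupling and diaphorase/resazurin added. Fluorescence read after 20 min at RT, 525/598 nm.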
Pf growth 48h – inhibits P. falciparum growth in the first generation, 48 h | P. falciparum luciferase growth in erythrocytes, 48 h | Potency, µM (highest dose often 28.7 µM), for the others: at the highest dose activity change, negative = inhibition, actives largely listed as inhibitors | 5.9% of 310,000 active; also: potency is read from the fitted curve at half-maximal effect
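Luciferase-expressing parasites in RBCs, 2% Hct / 0.1% parasitemia final; RPMI 1640 + 0.5% Albumax; 37 C, 5% CO2, one generation; luminescence read-out, lower signal = inhibition.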
Active calls of the source: *; u = inconclusive; x = no result given; [ ] = another dose, or the depositor's remark. Only some compounds are listed: those with a hit (about 14% of all), similar ones and a draw of the others. Unless noted, calls follow the shape of the dose curve; as a rule, active = well fitted curve in the direction sought with a large enough effect; inconclusive = small, poorly fitted or top-dose-only effect, or another doubt; inactive = no such curve, though single readings can be large; an effect the other way counts as inactive or inconclusive. % is scaled to controls: 0 for no effect and ±100 for the full control effect.

SMILES | HCMV inh | Sm TGR block | Pf growth 96h | Giardia FBPA inh | Pf growth 48h
O=C(CCC(=O)N1CCCCC1)Nc1ccc(Cl)c(Cl)c1 | -4 | -23% | 12µM* | x | 13%
CCOC(=O)c1c(NC(=O)C2CCCN(S(=O)(=O)c3ccc(C)cc3)C2)sc2c1CCCC2 (stereo not drawn) | -19 | -12% | 21% | 4% | 14%
COc1ccc(NC(=O)c2ccc(-c3ccc(-c4noc(C)n4)cc3C)cc2)cc1N1CCN(C)CC1 | -20 | 3% | 2.6µM* | -5% | 3.3µM*
COc1cc(/C=C(\C#N)C(=O)Nc2ccc(C)cc2)ccc1OCc1cc(=O)n2nc(C)sc2n1 | 7 | -4% | x | x | x
CC(Oc1ccc(F)cc1)C(=O)N(CCC1=CCCCC1)c1c(N)n(Cc2ccccc2)c(=O)[nH]c1=O (stereo not drawn) | -35 | 2% | 9.3µM* | x | u
Cc1nc2ccc(F)cc2cc1C(=O)NCC1CCCO1 (stereo not drawn) | 46 | -9% | 6.6µM* | -17% | u
Cc1ccc(OCCn2c(-c3ccc(Cl)cc3)nc3ccccc3c2=O)c(C)c1 | -21 | -2% | x | x | x
O=C(/C=C/c1ccc2c(c1)OCO2)NCc1ccco1 | 1 | 40µM* | 70% | -8% | 34%
CCOc1ccc(CNC(=O)c2cc3cc(S(=O)(=O)N4CCCCC4)ccc3n2C)cc1 | -68* | 3% | x | x | x
CCOCCCNC(=O)c1cn(CC)c2ccc(S(=O)(=O)N(C)C3CCCCC3)cc2c1=O | -33 | -11% | u | 10% | 9.3µM*
CCOc1cccc2oc(-c3ccccc3Cl)cc(=O)c12 | x | x | x | 1%[89.2 µM] | x
CC[n+]1c(/C=C(\C)OC)sc2ccccc21 | -18 | 21% | -29% | -16% | 34%
O=C(Nc1ccncc1)c1cc(F)cc(F)c1 | -33 | -2% | 2.9µM* | 6% | u
COc1ccc(NS(=O)(=O)c2ccc(Br)cc2)cn1 | -17 | 7% | -51% | -8% | 26%
O=C(CCOc1ccccc1)N(Cc1cccnc1)c1nc2c(F)cc(F)cc2s1 | 34 | 5.6µM* | x | x | x
Cc1ccc(-c2c(C)sc3nc(CN4CCN(CC(=O)NC5CC5)CC4)[nH]c(=O)c23)cc1 | 2 | -25% | u | x | 10µM*
CC(C)[C@H](NS(=O)(=O)c1ccccc1)C(=O)Nc1nccs1 | -12 | x | x | x | x
Cc1[nH]c2ccc(C(=O)Nc3ccncc3)cc2c1C | -63* | 0% | 12µM* | -8% | u
CN(C)c1ncc2nc(CCc3ccccc3)c(=O)n(CCC#N)c2n1 | x | x | x | 1% | x
COc1ccccc1CNC(=O)c1cc(S(=O)(=O)N2CCCCC2)c[nH]1 | 0 | -11% | -4% | 13% | u
Cc1oc2ccc(O)c(CN(C)Cc3ccccc3)c2c1C(=O)Nc1cccc(Cl)c1C | -66* | -15% | x | x | x
COc1ccccc1NC(=O)C1CCCN1S(=O)(=O)c1cccc2nsnc12 (stereo not drawn) | x | -2% | u | x | -1%
COc1ccc2nc(NC(=O)C3CCCN(S(=O)(=O)c4cccs4)C3)sc2c1 (stereo not drawn) | u | 9% | u | -18% | 9.3µM*
O=C(CSc1nc2ccsc2c(=O)n1Cc1ccccc1Cl)NCc1ccc(F)cc1 | -13 | -4% | x | x | x
COc1cc(/C=C/C(=O)OCC(=O)N2CC3(C)CC2CC(C)(C)C3)ccc1O (stereo not drawn) | -73* | -25% | u | -10% | u
SMILES | HCMV inh | Sm TGR block | Pf growth 96h | Giardia FBPA inh | Pf growth 48h
Nc1nc(CCl)nc(Nc2ccc3ccccc3c2)n1 | -93* | 16µM* | 13µM* | -24% | u
Cn1c2c(c(=O)[nH]c1=O)C(c1cccc(O)c1)C1=C(N2)c2ccccc2C1=O (stereo not drawn) | -100* | -1% | 24% | -16% | u
CCN1C(=O)[C@@H]2[C@@H](c3ccc(-c4ccccc4)cc3)N3CCC[C@@]3(C(=O)OC)[C@@H]2C1=O | 0 | x | x | x | x
COc1ccc2nc(NC(=O)C3CCN(S(=O)(=O)c4cnc[nH]4)CC3)sc2c1 | -18 | -17% | 2% | 3% | -27%
C[n+]1ccccc1/C=C/c1ccc([N+](=O)[O-])cc1 | -35 | -27% | 2% | -4% | 1.3µM*
N#Cc1c(N2CCN(C(=O)c3ccccc3)CC2)nc(-c2ccccc2)c2c1CCCC2 | u | 1% | 13µM* | 1% | x

High-throughput results deposited in PubChem BioAssay by National Center for Advancing Translational Sciences (NCATS).
